Assay results taken from PubChem BioAssay (NCATS).
Results filed as inconclusive are left out. Where a call stands in place of a potency, no number is given. Activity calls are given as the source filed them. Calls come from the whole dose curve; as a rule, active = well fitted inhibition curve with a large enough effect; inconclusive = small, poorly fitted or top-dose-only effect; inactive = flat fitted curve, though single readings scatter.

Biological target: Dual specificity protein kinase CLK4 (Homo sapiens) (UniProt Q9HAZ1)
Sequence (Q9HAZ1 whole entry, looked up): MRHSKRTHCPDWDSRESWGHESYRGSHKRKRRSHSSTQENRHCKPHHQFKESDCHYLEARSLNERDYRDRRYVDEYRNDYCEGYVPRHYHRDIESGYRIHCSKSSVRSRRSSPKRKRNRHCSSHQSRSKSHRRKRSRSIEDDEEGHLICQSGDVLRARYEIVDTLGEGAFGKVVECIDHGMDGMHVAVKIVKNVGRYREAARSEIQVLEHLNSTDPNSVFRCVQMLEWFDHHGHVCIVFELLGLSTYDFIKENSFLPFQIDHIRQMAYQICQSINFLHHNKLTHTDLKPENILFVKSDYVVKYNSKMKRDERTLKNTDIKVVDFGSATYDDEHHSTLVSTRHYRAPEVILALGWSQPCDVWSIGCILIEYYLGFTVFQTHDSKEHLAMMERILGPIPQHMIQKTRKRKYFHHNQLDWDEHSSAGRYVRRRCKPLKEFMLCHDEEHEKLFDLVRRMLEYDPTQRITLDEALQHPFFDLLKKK
Experiment: qHTS Assay for Inhibitors of CDC-like Kinase 4 (Kinase-Glo Assay) (AID 1770); note: nearly all actives have a fitted effect of over 65% in size
Details: recombinant Clk4, Kinase-Glo ATP depletion luminescence; series mostly up to 66.7 µM
How it was run: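 Inhibition was judged from remaining ATP, measured by Ultra-Glo luciferase bioluminescence after Clk4 (25 nM) had acted on RS peptide at 1 uM ATP for 4.5 hours, room temperature.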
Potency is the fitted concentration of half-maximal effect.

SMILES	Potency
FC(F)(F)c1ccccc1-c1nccc(NCc2cccs2)n1	inactive
CN1CCN(c2ncc3ncc(=O)n(C[C@H]4CCCO4)c3n2)CC1	inactive
COCCn1c(=O)c(-c2cccc(C#N)c2)nc2cnc(Oc3ccccc3)nc21	inactive
CS(=O)(=O)Nc1cccc(-c2ccc3ncnc(Nc4ccccc4)c3c2)c1	15.8 µM (active)
FC(F)(F)c1ccccc1-c1nc(NCc2cccs2)c2ccccc2n1	inactive
c1ccc(CNc2ncnc3ccc(-c4cccnc4)cc23)cc1	3.16 µM (active)
COc1ccc(-c2nc3cnc(N4CCN(C)CC4)nc3n(Cc3cccs3)c2=O)cc1	inactive
COCCn1c(=O)cnc2cnc(Nc3cccc(OC)c3)nc21	2.24 µM (active)
COCCn1c(=O)cnc2cnc(Nc3ccccc3)nc21	3.55 µM (active)
CN1CCN(c2ncc3nc(-c4cc(F)cc(F)c4)c(=O)n(CCc4ccccc4)c3n2)CC1	inactive
O=c1c(-c2ccc(Cl)cc2)nc2cnc(N3CCNCC3)nc2n1Cc1cccs1	inactive
O=c1c(-c2ccc(F)cc2)nc2cnc(N3CCNCC3)nc2n1C1CC1	inactive
COc1ccc(-n2c(=O)c(-c3ccc(Cl)cc3)nc3cnc(N4CCNCC4)nc32)cc1	inactive
COCCNc1ncnc2ccc(-c3cccc(OC)c3)cc12	0.708 µM (active)
O=c1c(-c2ccc(Cl)cc2)nc2cnc(N3CCOCC3)nc2n1-c1ccccc1	inactive
CN(C)c1ncc2nc(-c3ccc(F)cc3)c(=O)n(Cc3ccc(F)cc3)c2n1	inactive
COc1ccc(-c2nc3cnc(Oc4ccccc4)nc3n(CCC#N)c2=O)cc1	inactive
COc1cccc(Nc2ncc3nc(CCc4ccccc4)c(=O)n(C)c3n2)c1	inactive
Cc1nc2cncnc2n(C2CC2)c1=O	inactive
COc1ccc2[nH]cc(CCNc3ncnc4ccc(-c5cccnc5)cc34)c2c1	2.24 µM (active)

SMILES	Potency
Cn1c(=O)c(-c2ccc(Cl)cc2)nc2cnc(N3CCOCC3)nc21	inactive
CN(C)c1ncc2nc(-c3ccccc3)c(=O)n(Cc3ccc(F)cc3)c2n1	inactive
COc1ccc(Oc2ncc3nc(-c4ccc(Cl)cc4)c(=O)n(C[C@H]4CCCO4)c3n2)cc1	inactive
COc1ncc2nc(-c3ccc(F)cc3)c(=O)n(C)c2n1	inactive
CN1CCN(c2ncc3nc(-c4cc(F)cc(F)c4)c(=O)n(Cc4cccs4)c3n2)CC1	inactive
CCNc1ncc2nc(-c3ccccc3)c(=O)n(Cc3cccs3)c2n1	inactive
CN1CCN(c2ncc3nc(-c4ccc(Cl)cc4)c(=O)n(-c4ccccc4)c3n2)CC1	inactive
CN1CCN(c2ncc3nc(-c4ccc(F)cc4)c(=O)n(Cc4cccs4)c3n2)CC1	inactive
CNc1nc(-c2ccccc2CN(C)C)nc2ccccc12	inactive
COCCNc1ncnc2ccc(-c3cccnc3)cc12	12.6 µM (active)
COc1cccc(Cn2c(=O)c(-c3cccc(C#N)c3)nc3cnc(N4CCN(C)CC4)nc32)c1	inactive
COc1cccc(Cn2c(=O)c(-c3cc(F)cc(F)c3)nc3cnc(N(C)C)nc32)c1	inactive
COc1cccc(Cn2c(=O)c(-c3cc(F)cc(F)c3)nc3cnc(N4CCN(C)CC4)nc32)c1	inactive
COc1cccc(Nc2ncc3nc(C)c(=O)n(Cc4cccs4)c3n2)c1	inactive
CN1CCN(c2cc(-c3ccoc3)ncn2)CC1	inactive
CN(C)c1ncnc2ccc(-c3ccoc3)cc12	0.501 µM (active)
CCNc1ncc2nc(-c3cn(C)c4ccccc34)c(=O)n(Cc3cccc(OC)c3)c2n1	inactive
COc1ccc(-c2nc3cnc(Oc4cccc(Cl)c4)nc3n(C3CC3)c2=O)cc1	inactive
COc1ncc2nc(-c3cccs3)c(=O)n(CCc3ccccc3)c2n1	inactive

Biological target: Dual specificity protein kinase CLK4 (Homo sapiens) (UniProt Q9HAZ1)
Experiment: qHTS Assay for Inhibitors of CDC-like Kinase 4 (ADP-Glo Assay) (AID 1771); note: nearly all actives have a fitted effect of over 70% in size
Details: recombinant CLK4, ADP-Glo luminescence; series mostly up to 80 µM
How it was run: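 Luminescence from ADP-Glo reports ADP produced by 25 nM Clk4 acting on 100 uM RS repeat peptide with 1 uM ATP over 1 hr at room temperature; residual ATP is depleted before ADP is converted to ATP for detection.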

SMILES	Potency
FC(F)(F)c1ccccc1-c1nccc(NCc2cccs2)n1	inactive
CN1CCN(c2ncc3ncc(=O)n(C[C@H]4CCCO4)c3n2)CC1	inactive
COCCn1c(=O)c(-c2cccc(C#N)c2)nc2cnc(Oc3ccccc3)nc21	inactive
CS(=O)(=O)Nc1cccc(-c2ccc3ncnc(Nc4ccccc4)c3c2)c1	14.1 µM (active)
FC(F)(F)c1ccccc1-c1nc(NCc2cccs2)c2ccccc2n1	inactive
c1ccc(CNc2ncnc3ccc(-c4cccnc4)cc23)cc1	3.16 µM (active)
COc1ccc(-c2nc3cnc(N4CCN(C)CC4)nc3n(Cc3cccs3)c2=O)cc1	inactive
COCCn1c(=O)cnc2cnc(Nc3cccc(OC)c3)nc21	1.78 µM (active)
COCCn1c(=O)cnc2cnc(Nc3ccccc3)nc21	3.16 µM (active)
CN1CCN(c2ncc3nc(-c4cc(F)cc(F)c4)c(=O)n(CCc4ccccc4)c3n2)CC1	inactive
O=c1c(-c2ccc(Cl)cc2)nc2cnc(N3CCNCC3)nc2n1Cc1cccs1	inactive
O=c1c(-c2ccc(F)cc2)nc2cnc(N3CCNCC3)nc2n1C1CC1	inactive
COc1ccc(-n2c(=O)c(-c3ccc(Cl)cc3)nc3cnc(N4CCNCC4)nc32)cc1	inactive
COCCNc1ncnc2ccc(-c3cccc(OC)c3)cc12	0.562 µM (active)
O=c1c(-c2ccc(Cl)cc2)nc2cnc(N3CCOCC3)nc2n1-c1ccccc1	inactive
CN(C)c1ncc2nc(-c3ccc(F)cc3)c(=O)n(Cc3ccc(F)cc3)c2n1	inactive
COc1ccc(-c2nc3cnc(Oc4ccccc4)nc3n(CCC#N)c2=O)cc1	inactive
COc1cccc(Nc2ncc3nc(CCc4ccccc4)c(=O)n(C)c3n2)c1	inactive
Cc1nc2cncnc2n(C2CC2)c1=O	inactive
COc1ccc2[nH]cc(CCNc3ncnc4ccc(-c5cccnc5)cc34)c2c1	2.24 µM (active)

SMILES	Potency
Cn1c(=O)c(-c2ccc(Cl)cc2)nc2cnc(N3CCOCC3)nc21	inactive
CN(C)c1ncc2nc(-c3ccccc3)c(=O)n(Cc3ccc(F)cc3)c2n1	inactive
COc1ccc(Oc2ncc3nc(-c4ccc(Cl)cc4)c(=O)n(C[C@H]4CCCO4)c3n2)cc1	inactive
COc1ncc2nc(-c3ccc(F)cc3)c(=O)n(C)c2n1	inactive
CN1CCN(c2ncc3nc(-c4cc(F)cc(F)c4)c(=O)n(Cc4cccs4)c3n2)CC1	inactive
CCNc1ncc2nc(-c3ccccc3)c(=O)n(Cc3cccs3)c2n1	inactive
CN1CCN(c2ncc3nc(-c4ccc(Cl)cc4)c(=O)n(-c4ccccc4)c3n2)CC1	inactive
CN1CCN(c2ncc3nc(-c4ccc(F)cc4)c(=O)n(Cc4cccs4)c3n2)CC1	inactive
CNc1nc(-c2ccccc2CN(C)C)nc2ccccc12	inactive
COCCNc1ncnc2ccc(-c3cccnc3)cc12	12.6 µM (active)
COc1cccc(Cn2c(=O)c(-c3cccc(C#N)c3)nc3cnc(N4CCN(C)CC4)nc32)c1	inactive
COc1cccc(Cn2c(=O)c(-c3cc(F)cc(F)c3)nc3cnc(N(C)C)nc32)c1	inactive
COc1cccc(Cn2c(=O)c(-c3cc(F)cc(F)c3)nc3cnc(N4CCN(C)CC4)nc32)c1	inactive
COc1cccc(Nc2ncc3nc(C)c(=O)n(Cc4cccs4)c3n2)c1	inactive
CN1CCN(c2cc(-c3ccoc3)ncn2)CC1	inactive
CN(C)c1ncnc2ccc(-c3ccoc3)cc12	0.562 µM (active)
CCNc1ncc2nc(-c3cn(C)c4ccccc34)c(=O)n(Cc3cccc(OC)c3)c2n1	inactive
COc1ccc(-c2nc3cnc(Oc4cccc(Cl)c4)nc3n(C3CC3)c2=O)cc1	inactive
COc1ncc2nc(-c3cccs3)c(=O)n(CCc3ccccc3)c2n1	inactive
